Data on 39 compounds can be found in PubChem BioAssay (NCI).

“And” between values parts separate entries of the source, which are not always exact repeats. Equal entries are not always repeated. Compounds without any hit were thinned out: in the full panel of roughly 83,000, 20% have a hit.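 Compound tested at a single concentration for 48 hours in 96-well plates; a percent growth value below 10 was scored as active.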 The source made the active and inactive calls.

The subject of the assay is COLO 205 colon. As to the kind of experiment: NCI-60 one-dose screen, 48 h (100 = growth as untreated, 0 = no growth, -100 = all killed). The following applies: 10 µM unless noted.
Turning to `CN(C)CCN1C(=O)c2c(c3c4ccccc4n4c3c3c2c2ccccc2n3C2CC(O)C(O)C4(C)O2)C1=O` (centres undefined), the growth is 18.9% (inactive).

Regarding `O/N=C(/c1ccccc1)c1ccc2c3c(cccc13)CC2`, the growth is 117% (inactive) and 103% (inactive).

`CCNC(=O)Oc1ccc(/C(=C(/C)Cc2ccc(OC)cc2)c2ccc(OCCN(CC)CC)cc2)cc1`: the growth is -69.1% (active).

As to `Cc1nnc(NS(=O)(=O)c2ccc(N=Nc3ccc(N)nc3N)cc2)s1`, the growth was 110% (inactive).

Regarding `Cn1cc(C2=C(c3cccc4ccccc34)C(=O)NC2=O)c2cc(Br)ccc21`, the growth is 92% (inactive).

`Cc1ccc2nc3ccccc3c(NCc3ccc(Cl)cc3)c2c1`: the growth was -53.3% (active).

Regarding `Brc1ccc(/C=C(/C2=NCCN2)n2ccc3ccccc32)cc1`, the growth was 64.8% (inactive).

As for `Cn1cc2c(=O)nc3c(-c4nc5ccccc5[nH]4)n[nH]n3c2n1`, the growth is 114% (inactive).

With `Cc1ccc2[nH]c(=S)[nH]c(=O)c2c1`, the growth was 117% (inactive).

Consider `N#CC1=C(N)Oc2c(sc3c(Br)cccc23)C1c1ccccn1` (centres undefined), for which the growth was 6.4% (active).

For `Cc1nc2sc(C(=O)Nc3cccc4ncccc34)c(N)c2cc1C(C)O` (centres undefined), the growth was 107% (inactive).

On to `COc1ccc2c(O)c(/C=C3\N=Nc4nc(C)ccc43)oc2c1CC1CCNCC1`, for which the growth was 78.4% (inactive).

For the compound `Clc1ccc(Nc2nc(Nc3ccc(Cl)cc3)nc(Nc3ccc(-c4cc(-c5cccc(Cl)c5)on4)cc3)n2)cc1`, the growth was 90.9% (inactive).

With `O=C(/C=C/c1ccc(Cl)s1)c1ccc(Cl)s1`, the growth was 112% (inactive) and 122% (inactive).

Regarding `O=C1/C(=C/c2ccc(-c3cccc(C(F)(F)F)c3)o2)SC(=S)N1CCc1ccc(O)cc1`, the growth was -3.13% (active).

Consider `O=C(CCN1CCOCC1)Nc1cccc(-n2cc(-c3ccncc3)c(-c3ccc(Cl)c(O)c3)n2)c1`, for which the growth was 0.424% (active).

On to `O=C(Nc1ccc(Cl)c(Cl)c1)Nc1ccc(Cl)c(Cl)c1`, for which the growth is -86.9% (active) and 17.1% (inactive).

Regarding `CCn1cc(C(=O)NN=C2CCCC2)c(=O)c2ccc(C)nc21`, the growth is 104% (inactive).

`CCOc1ccccc1NC(=O)c1cc2ccccc2cc1O`: the growth was 111% (inactive).

As for `O=C(c1ccc(Nc2nccc(NCCCNc3ccnc4cc(Cl)ccc34)n2)cc1)N1CCCCC1`, the growth is 27.2% (inactive).

For `Cc1ccc(-c2nc3nc(-c4ccc(Br)cc4)nc(N4CCCNCC4)c3o2)cc1`, the growth was -49% (active).

For `S=c1nc(CS)[nH]c2ccccc12`, the growth is 112% (inactive).

As to `Cc1ccc2c(c1)C(C)Cc1c(ncnc1-n1cnc3cc(C)ccc31)N2C` (centres undefined), the growth is -51.2% (active).

In the case of `Clc1ccc(/C=N\N2CCCCCC2)cc1`, the growth was 124% (inactive) and 130% (inactive).

Turning to `CC(=O)OC[C@]12CCC(C)(C)C=C1[C@H]1CC[C@@H]3[C@@]4(C)CCCNC(C)(C)[C@@H]4CC[C@@]3(C)[C@]1(C)CC2`, the growth was 1.01% (active).

With `Cc1[nH]c(C(=O)Nc2nc3ccc(NC(=O)CCN)cc3s2)c(Cl)c1Cl`, the growth is 104% (inactive).

For the compound `COc1ccc(C(=O)c2ccc(OC)c(OC)c2OC)cc1`, the growth was 3.87% (active) and -14.7% (active).

On to `COc1cc(NC2CCCCC2O)c2nc(-c3ccc(Cl)cc3)ccc2c1` (centres undefined), for which the growth is 93.2% (inactive) and 110% (inactive).

`CN1CCCc2cc(/C=C3\SC(=S)N(C(Cc4ccc(O)cc4)C(=O)O)C3=O)ccc21` (centres undefined): the growth is 112% (inactive).

For `Cc1cc(N2CCN(CC(=O)Nc3ccc4c(ccn4Cc4ccccc4)c3)CC2)nc(N2CCCCCC2)n1`, the growth is 30.6% (inactive).

For `CCCCC1COc2cccc3c2N1C=C/C3=C\C(=O)N(C)c1cccc(Cl)c1` (centres undefined), the growth was 100% (inactive).

Take `O=C(NNc1ccccc1)C1CCCN1` (centres undefined): the growth was 103% (inactive).

On to `O=C1C=C(Nc2ccccc2)c2ncccc2C1=O`, for which the growth was -76.6% (active).

As to `Nc1nc(CSc2n[nH]c(N)n2)nc(Nc2ccccc2)n1`, the growth is 109% (inactive).

As for `O=C1/C(=C/c2ccccc2[N+](=O)[O-])Cc2ccccc21`, the growth was -74.9% (active) and 18.5% (inactive).

Regarding `COc1ccc(/C=C2/C(=O)N=C3N2NC(c2ccccc2)=CN3c2ccccc2)cc1`, the growth is 121% (inactive).

Turning to `CCN(CC)CCCN1C(=O)c2c(c(C)c3c(oc4cc(OC)ccc43)c2C)C1=O`, the growth is 86.1% (inactive).

With `CC[C@]12CN3CCc4c([nH]c5ccccc45)[C@@](C(=O)OC)(c4cc5c(cc4OC)N(C)[C@H]4[C@@](O)(C(=O)OC)[C@H](OC(C)=O)[C@]6(CC)C=CCN7CC[C@]54[C@@H]76)CC(C3)[C@H]1O2` (some centres undefined), the growth was -49.9% (active).

In the case of `O=C(/C=C\c1ccc(Cl)c(Cl)c1)c1ccccc1`, the growth was 99.9% (inactive) and 121% (inactive).
